Source: PubChem (National Center for Advancing Translational Sciences (NCATS))
Pf growth 96h = Primary qHTS for delayed death inhibitors of the malarial parasite plastid, 96 hour incubation; P. falciparum luciferase reporter growth, 96 h; hit rate 6.9% among 320,000; Potency, µM (titrated, usually from 28.7 µM), usual class: inhibitors
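Plates of compound plus infected erythrocytes (2% hematocrit, 0.05% parasitemia final) incubate 96 hours, 37 C, 5% CO2. Detection reagent added; reduced luminescence from the parasites' luciferase reporter flags inhibition.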
CHX counter = Cycloheximide Counterscreen for Small Molecule Inhibitors of Shiga Toxin | cell reporter, cycloheximide protein synthesis inhibition counterscreen | max response, % | hit rate 12% among 300,000 | AID 2314, 2010; in the data active = max response mostly above about 13%, no sharp cut-off; inactive = mostly below about 14%; also: read at 38.3 µM for the half of the compounds with a filed dose
Shiga toxin inh = A qHTS for Small Molecule Inhibitors of Shiga Toxin | Vero cells, Shiga toxin protein synthesis inhibition reporter | inhibition, % at 38.7 µM | hit rate 9.2% among 290,000; in the data active = inhibition mostly above about 28%, no sharp cut-off; inactive = mostly below about 43%
Pf growth 48h = Primary qHTS for delayed death inhibitors of the malarial parasite plastid, 48 hour incubation; P. falciparum luciferase growth in erythrocytes, 48 h; Potency, µM (titrated, usually from 28.7 µM), usual class: inhibitors; hit rate 5.9% among 310,000
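Luciferase-expressing P. falciparum in infected erythrocytes (2% hematocrit, 0.1% parasitemia final) in RPMI 1640/0.5% Albumax were exposed to compound for 48 hours at 37 C, 5% CO2; growth read as luminescence.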
Large screens that a line does not name were inactive. This is a sample that favours compounds with a hit; in the whole collection about 21% have one here. Unless noted, calls follow the shape of the dose curve; as a rule, active = well fitted inhibition curve with a large enough effect; inconclusive = small, poorly fitted or top-dose-only effect, or another doubt; inactive = no such curve, though single readings can be large or run the other way.

COc1cccc(CC(=O)N[C@@H](CCSC)c2nc3ccccc3[nH]2)c1	Pf growth 48h inconclusive
CC(Oc1ccc(Cl)cc1Cl)C(=O)NNC(=O)C(=O)N1CCCCC1 (stereo not drawn)	Pf growth 96h inconclusive
Cc1cc(Cl)c(OCCCCNC(C)(C)C)c(Br)c1	none
Cc1cc(Cl)ccc1C(=O)C1CCCN(C(=O)c2cscn2)C1 (stereo not drawn)	Pf growth 96h inconclusive
CC1(C)N=C(N)NC(Nc2ccccc2Cl)=N1	none
Cc1nn(C)c(Cl)c1CN1CCN(C2CCCC2)C(CCO)C1 (stereo not drawn)	none
COc1ccc(O)c(C(=O)c2cnn(-c3ccccn3)c2)c1	CHX counter 33, Shiga toxin inh 63
c1ccc(-c2[nH]c(-c3ccccc3)[n+](CC3CO3)c2-c2ccccc2)cc1 (stereo not drawn)	Pf growth 96h 10µM, CHX counter 50, Pf growth 48h inconclusive
Cc1ccc(NC(=S)NNC(=O)c2nnn(-c3ccccc3)c2C)cc1	CHX counter 37.0, Shiga toxin inh 59.3
Cc1ccsc1/C=N/NC(=O)c1ccncc1	Pf growth 48h inconclusive
CCCCCCCCCC[n+]1cccc(C(=O)N(CC)CC)c1	Pf growth 96h 3.7µM, Pf growth 48h 3.7µM
O=C1/C(=C/c2ccco2)Cc2ccccc21	Pf growth 96h inconclusive, CHX counter 54, Shiga toxin inh 78
COc1cc(C)ccc1OCc1cc(C(=O)N(Cc2c(C)nn(C)c2C)C2CC2)no1	CHX counter 52, Shiga toxin inh 76
Cc1ccc(NC(=O)CSCC(=O)OCc2cc(=O)oc3cc(O)ccc23)c(C)c1	none (no result: CHX counter, Shiga toxin inh)
CCC(CC)NC(=O)c1ccc2c(c1)OCCO2	none (no result: Pf growth 96h)
CCOC(=O)c1c(NC(=O)c2ccc(S(=O)(=O)N3CCOCC3)cc2)sc2c1CC(C)(C)NC2(C)C	none
CCSCCc1nnc(NC(=O)Nc2cccc(C(F)(F)F)c2)s1	Pf growth 96h inconclusive, Pf growth 48h 5.22µM
CCOC(=O)c1c(C)n(C)c2cc(CN(C)C)c(O)c(S(=O)(=O)c3ccccc3)c12	Pf growth 96h inconclusive, CHX counter 23
Cc1ccc(C2C(C(=O)c3cccs3)=C(O)C(=O)N2c2cccc(C)n2)cc1 (stereo not drawn)	CHX counter 17, Shiga toxin inh 70
Cc1cc(C(=O)NNC(=O)c2ccccc2F)c2ccccc2n1	none (no result: CHX counter, Shiga toxin inh)
O=C(COC(=O)c1cc(Cl)ccc1[N+](=O)[O-])NCc1ccc(Cl)cc1Cl	none
Cc1ccc(NC(=O)COC(=O)c2ccnn2C)cc1	Pf growth 96h inconclusive, CHX counter 31.6
Cc1ccc(-n2nnnc2Sc2nc([N+](=O)[O-])nn2C)cc1C	Pf growth 96h inconclusive, Pf growth 48h 3.3µM
O=C(CCC1CCCN(C(=O)c2ccoc2)C1)NCc1ccccc1F (stereo not drawn)	none
CCCCNc1nc2sc3c(c2c(=O)n1-c1cccc(Cl)c1)CCN(C)C3	Pf growth 96h 0.37µM, Pf growth 48h 1.9µM
COc1nc(Nc2ccc(C(C)=O)cc2)nc(OC)n1	CHX counter 18.0, Shiga toxin inh 52.8, Pf growth 48h 14.7µM
Cc1cccc(NC(=O)c2ccc(NCC3CCCO3)c([N+](=O)[O-])c2)c1 (stereo not drawn)	Pf growth 96h inconclusive, CHX counter 19
CCCc1cc(C(=O)Nc2cc(C)on2)no1	CHX counter 13 (no result: Pf growth 48h)
COC(=O)c1c(C)n(Cc2ccc3c(c2)OCO3)c2ccc(O)cc12	CHX counter 16, Pf growth 48h inconclusive
Cc1ccc(NC(=O)NCCN2CCCCC2)cc1C	Pf growth 96h 17µM
O=C(CCCC1=NS(=O)(=O)c2ccccc2N1)OCc1ccc(Cl)cc1	Pf growth 96h inconclusive, Pf growth 48h inconclusive
Cc1ccc(S(=O)(=O)N2CCN(C(=S)NCCc3ccccc3)CC2)cc1	Pf growth 96h 7.4µM, Pf growth 48h inconclusive
CNC(=O)CCc1[nH]c2ccccc2c1Sc1ccccc1	Pf growth 96h 5.22µM, Pf growth 48h inconclusive
COC(=O)CCCC(=O)N1CCCC(N(C)CCc2ccccc2)C1 (stereo not drawn)	none
COc1ccc(S(=O)(=O)N2CC(C)N(C(=O)N(C)C)C2C)cc1 (stereo not drawn)	none
C=CCOC(=O)Cn1cnc2c(sc3nc(C)cc(C)c32)c1=O	CHX counter 46, Shiga toxin inh 72, Pf growth 48h inconclusive
COc1ccc(Nc2ncnc3sccc23)cc1OC	none
O=C(c1ccc(F)cc1F)N1CCCc2ccccc21	none
COc1cc(C)ccc1OCc1cc(C(=O)N2CCN(C)C[C@@H]2c2ccccc2)no1	CHX counter 42, Shiga toxin inh 67, Pf growth 48h inconclusive
CC(=O)N1c2ccc(S(=O)(=O)NCCC(=O)Nc3ccc(OC(F)(F)F)cc3)cc2CC1C (stereo not drawn)	none
OC(COC(c1ccc(F)cc1)c1ccc(F)cc1)CN1CCc2ccccc2C1 (stereo not drawn)	Pf growth 96h inconclusive, Pf growth 48h inconclusive
O=C(N/N=C/c1ccccn1)c1ccncc1	CHX counter 52, Shiga toxin inh 97
Cc1ccc2cc(C3CC(c4cccs4)=NN3S(C)(=O)=O)c(Cl)nc2c1 (stereo not drawn)	Pf growth 96h inconclusive, Pf growth 48h inconclusive
CCC(=O)N1CC2(CC(c3cccc(NC(=O)CC(c4ccccc4)c4ccccc4)c3)=NO2)C[C@H]1C(N)=O (stereo partly drawn)	none
Clc1nnc(Cl)c2c1ncn2Cc1ccccc1	Pf growth 96h inconclusive, Pf growth 48h inconclusive
O=C(CN1CCCCC1)N1c2ccccc2CCc2ccccc21	Pf growth 96h inconclusive (no result: Pf growth 48h)
C/C(=N/OC(=O)C1CC12CCC2)c1ccc(Br)cc1 (stereo not drawn)	CHX counter 68, Shiga toxin inh 156
Cc1cc(C(=O)C(=O)NC(C)C)c(C)n1-c1ccc([N+](=O)[O-])cc1	Pf growth 96h inconclusive, Pf growth 48h 7.4µM
COc1cccc(-n2nnnc2SCC(=O)NCCc2ccccc2)c1	none
Cc1ccc(NC(=S)N(CCN2CCOCC2)Cc2cc3cc4c(cc3[nH]c2=O)OCO4)cc1	Pf growth 96h inconclusive, Pf growth 48h inconclusive
COc1ccc(C)cc1NC(=O)CCNC(=O)Cn1ccc2ccccc2c1=O	Pf growth 96h inconclusive
Cc1c(OC(C)C(=O)N[C@H](C(=O)O)c2ccccc2)ccc2c3c(c(=O)oc12)CCCC3 (stereo partly drawn)	Pf growth 96h inconclusive, Pf growth 48h inconclusive
COc1cccc(CNC(=O)CCNS(=O)(=O)c2cccs2)c1	Pf growth 96h 1.2µM
Brc1ccc(C2C3=C(Nc4ncnn42)c2ccccc2OC3c2ccncc2)cc1 (stereo not drawn)	Pf growth 48h 13.1µM (no result: Pf growth 96h)
COc1ccc2[nH]cc(CCn3ccc(=O)c(C)c3C)c2c1	Pf growth 96h inconclusive, Pf growth 48h inconclusive
CCOC(=O)C1CCN(C(=O)C(=O)N2CCC(C(=O)OCC)CC2)CC1	none
Cc1ccc(NC(=S)/C(=C(\[O-])c2ccc(C)c([N+](=O)[O-])c2)[n+]2ccccc2)cc1C	CHX counter 70, Shiga toxin inh 149, Pf growth 48h inconclusive
